Test results published in PubChem BioAssay (EPA / NIEHS).
Records with an inconclusive call do not appear. Activity calls are given as the source filed them. The calls were made as follows: active = hit-call score of the fitted dose curve at least 0.9, where 1 is the maximum; inconclusive = response in the unintended direction; inactive = score below 0.9.

Read-out: glucuronosyltransferase (UGT1A1), UGT1A1 (gene 54658)
Experiment: CLD_UGT1A1_6hr: CellzDirect (CLD) Gene Expression Assay for glucuronosyltransferase (UGT1A1) at 6 hours (AID 2283672)
Method: CLD_6hr is a cell-based, multiplexed-readout assay that uses hepatocyte, a human liver primary cell, with measurements taken at 6 hours after chemical dosing in a 96-well plate.CLD_UGT1A1_6hr is one of 16 assay component(s) measured or calculated from the CLD_6hr assay. It is designed to make measurements of mRNA induction, a form of inducible reporter, as detected with chemiluminescence signals by Quantitative Nuclease Protection Assay (qNPA) technology.Data from the assay component CLD_UGT1A1_6hr was analyzed at the endpoint, CLD_UGT1A1_6hr, in the positive analysis fitting direction relative to DMSO as the negative control and baseline of activity. Using a type of inducible reporter, gain-of-signal activity can be used to understand changes in the reporter gene as they relate to the gene UGT1A1. Furthermore, this assay endpoint can be referred to as a primary readout. To generalize the intended target to other relatable targets, this assay endpoint is annotated to the transferase intended target family, where subfamily is glucuronosyltransferase.
Human hepatocyte cultures were treated daily for two consecutive days with fresh dosing solutions containing appropriate concentrations of the 320 ToxCast chemicals (chemical identities were blinded to CellzDirect and other ToxCast collaborators), vehicle control (0.2% DMSO), and positive control inducers as summarized in Table 1. Due to the large number of treatment groups and chemicals examined, the ToxCast chemicals were divided into two groups (spanning two independent cultures of hepatocytes from separate donor preparations (Hu778: ToxCast plates 1 and 2; Hu776: ToxCast plates 3 and 4). Each preparation of human hepatocyte cultures was treated with respective vehicle control, medium only control, set of six positive controls/reference chemicals for the five hepatic receptor pathways, and a subset of eight of the ToxCast chemicals (indoxacarb, pyrithiobac-sodium, norflurazon, cyhalofop-butyl, methomyl, thiram, acetochlor, and propiconazole). These replicate data, coupled with internal replicates designed within the blinded ToxCast chemical library, provided additional data to evaluate interindividual differences between hepatocyte preparations and their potential impact on chemical profiles.Cell morphology and integrity were evaluated using phase-contrast microscopy as an indicator of hepatocyte cell health (Tyson & Green, 1987). Cultures for each treatment group (i.e., media, vehicle [0.2% DMSO], positive control inducers [multiple concentrations], and the ToxCast chemicals [multiple concentrations]) were observed and cell morphology was assessed relative to vehicle control cultures at each harvest time point (0, 6, 24, or 48 h). […] Images were evaluated at the conclusion of the study to assess changes in cell integrity and account for the effects of chemical exposure on uncharacteristic changes in concentration-dependent gene expression profiles. The results from these determinations of apparent cytotoxicity were annotated (yes/no) alongside the corresponding qNPA data for reference.At the conclusion of each treatment period, hepatocyte cultures (96-well) were washed with 1 volume of HBSS, lysed by addition of 25 ul ArrayPlate lysis buffer (HTG, Tucson, AZ), and 70 ul/well of Denaturation Oil, denatured by incubation at 95C for 10 min, and frozen at approximately -70C until analysis by nuclease protection assay (qNPA) (Roberts et al., 2007). For qNPA analysis, cell lysates were thawed at 50C for approximately 30 min, qNPA probes were added, and samples were incubated at 95C for 10 min to begin the detection process by denaturing the target RNA, dissociating the duplexes and secondary structure hybridization. At the conclusion of the hybridization period, S1 nuclease reagent was added to each sample to digest all nonprotected nucleotides at 50C for 60-90 min. […]

Compound | outcome | AC50
CC1(C)C(C=C(Cl)Cl)C1C(=O)OC(C#N)c1cccc(Oc2ccccc2)c1 (stereo not given) | inactive | 
COP(=O)(OC)O/C(C)=C/C(=O)N(C)C | inactive | 
O=C(O)c1c(Cl)ccc2cc(Cl)cnc12 | inactive | 
COCc1cnc(C2=NC(C)(C(C)C)C(=O)N2)c(C(=O)O)c1 (stereo not given) | inactive | 
CN=C=S | inactive | 
Cc1cnc(C2=NC(C)(C(C)C)C(=O)N2)c(C(=O)O)c1 (stereo not given) | inactive | 
COCC(C)N(C(=O)CCl)c1c(C)csc1C (stereo not given) | inactive | 
COc1ccc(-c2ccccc2)cc1NNC(=O)OC(C)C | inactive | 
O=c1n(Cl)c(=O)n(Cl)c(=O)n1Cl | inactive | 
CCCCC(O)(Cn1cncn1)c1ccc(Cl)cc1Cl (stereo not given) | inactive | 
CC(C)Oc1cccc(NC(=O)c2ccccc2C(F)(F)F)c1 | inactive | 
CCOc1nc(C(Cl)(Cl)Cl)ns1 | inactive | 
N#Cc1c[nH]cc1-c1cccc2c1OC(F)(F)O2 | inactive | 
CC1(C)CCC(=Cc2ccc(Cl)cc2)C1(O)Cn1cncn1 (stereo not given) | inactive | 
COC(=O)c1c(C(F)F)nc(C(F)(F)F)c(C2=NCCS2)c1CC(C)C | inactive | 
CC1(C)CON(Cc2ccccc2Cl)C1=O | inactive | 
CC(C)N1C(=O)N(c2ccccc2)CSC1=NC(C)(C)C | inactive | 
CCCN(CC)CC1COC2(CCC(C(C)(C)C)CC2)O1 (stereo not given) | inactive | 
CCSC(=O)N1CCCCCC1 | inactive | 
COc1cc(Cl)c(OC)cc1Cl | inactive | 

Compound | outcome | AC50
OC(c1ccc(Cl)cc1)(c1ccc(Cl)cc1)C(Cl)(Cl)Cl | inactive | 
C=C(C)CN(CC)c1c([N+](=O)[O-])cc(C(F)(F)F)cc1[N+](=O)[O-] | inactive | 
CCC(C)n1c(=O)[nH]c(C)c(Br)c1=O (stereo not given) | inactive | 
COP(=S)(OC)SCn1nnc2ccccc2c1=O |  | 1.73 µM (active)
CCOP(=O)(OCC)Oc1nc(Cl)c(Cl)cc1Cl | inactive | 
CCOc1nc(F)cc2nc(S(=O)(=O)Nc3c(Cl)cccc3Cl)nn12 | inactive | 
CCOC(=O)C(C)OC(=O)c1cc(Oc2ccc(C(F)(F)F)cc2Cl)ccc1[N+](=O)[O-] (stereo not given) | inactive | 
Clc1nc(Cl)nc(Nc2ccccc2Cl)n1 | inactive | 
CC(C)=CC1C(C(=O)OCc2coc(Cc3ccccc3)c2)C1(C)C (stereo not given) | inactive | 
Nc1cnn(-c2ccccc2)c(=O)c1Cl | inactive | 
COC(=O)NS(=O)(=O)c1ccc(N)cc1 |  | 20 µM (active)
Nc1c(Cl)c(Cl)nc(C(=O)O)c1Cl | inactive | 
CCOc1cc(C(C)(C)C)ccc1C1COC(c2c(F)cccc2F)=N1 (stereo not given) | inactive | 
COCC(=O)N(c1c(C)cccc1C)C(C)C(=O)OC (stereo not given) | inactive | 
CCNP(=S)(OC)O/C(C)=C/C(=O)OC(C)C (stereo not given) | inactive | 
CC(C)Nc1nc(Cl)nc(NC(C)C)n1 | inactive | 
CCN(CC)C(=O)C(C)Oc1cccc2ccccc12 (stereo not given) | inactive | 
CCN(CC)c1nc(C)cc(OP(=S)(OC)OC)n1 | inactive | 
Cc1c(COC(=O)[C@@H]2[C@H](/C=C(\Cl)C(F)(F)F)C2(C)C)cccc1-c1ccccc1 | inactive | 
Cc1nc(N(C)C)nc(OC(=O)N(C)C)c1C | inactive | 
